We go through 7 molecules from the supplement of paper PMC10105736.

Assay in all cases: MAPPIT interaction score (arbitrary units); higher = stronger binary interaction signal, active = hit call of the paper
In assay [1] the target is BEAF-32. As to conditions: MAPPIT configuration: N-N; pair source set: screen_1. Here is the method:
(§1)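 MAPPIT in HEK293T cells: Drosophila bait and prey ORFs (from the FlyBi ORF collection) were co-transfected in quadruplicate, with two wells stimulated by erythropoietin. Interaction-dependent JAK-STAT activation was read out with a STAT-responsive firefly luciferase reporter. Positive calls use the 99th percentile of random reference set (RRS) scores within each batch […]. Batches Dvs01 and Dvs02 used the N-N configuration and Dvs04 the N-C configuration. Pairs come from FlyBi screens, CuraGen, DPiM, Finley Y2H, Lit-BM-16, Lit-BS-16 and RRS.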

Assay [2] deals with Atx-1. As to conditions: MAPPIT configuration: N-C; pair source set: screen_4. The method, then: as §1
In assay [3] the target is Arts. As to conditions: MAPPIT configuration: N-N; pair source set: Finley_Y2H. The method, then:
as §1

The target of assay [4] is Pu. As to conditions: MAPPIT configuration: N-N; pair source set: screen_1. Here is the method: as §1
In assay [5] the target is Vinc. As to conditions: pair source set: Lit-BM-16. The method, then: as §1
Assay [6] concerns the target Bet1. The following applies: pair source set: Lit-BM-16. Here is the method: as §1
Assay [7] has as its target Atg16. As to conditions: MAPPIT configuration: N-C; pair source set: Lit-BM-16. The method, then:
as §1

For assay [8], the target named is Ass. The following applies: MAPPIT configuration: N-N; pair source set: Curagen_high_conf. Here is the method:
as §1

In assay [9] the target is Arv1. The following applies: MAPPIT configuration: N-C; pair source set: RRS. The method, then: as §1

Unmarked numbers belong to inactive results.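 How the source made its calls: active = MAPPIT score above the 99th percentile of random reference set scores in the same batch; inactive = at or below it.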
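Further: HEK293T cells with Epo stimulation, STAT-responsive firefly luciferase reporter, fold induction versus unstimulated cells divided by the larger fold induction of two negative controls lacking either bait or prey.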

B1: Sry-delta (protein)
chain: MDTCFFCGAVDLSDTGSSSSMRYETLSAKVPSSQKTVSLVLTHLANCIQTQLDLKPGARLCPRCFQELSDYDTIMVNLMTTQKRLTTQLKGALKSEFEVPESGEDILVEEVEIPQSDVETDADAEADALFVELVKDQEESDTEIKREFVDEEEEEDDDDDDEFICEDVDVGDSEALYGKSSDGEDRPTKKRVKQECTTCGKVYNSWYQLQKHISEEHSKQPNHICPICGVIRRDEEYLELHMNLHEGKTEKQCRYCPKSFSRPVNTLRHMRMHWDKKKYQCEKCGLRFSQDNLLYNHRLRHEAEENPIICSICNVSFKSRKTFNHHTLIHKENRPRHYCSVCPKSFTERYTLKMHMKTHEGDVVYGVREEAPADEQQVVEELHVDVDESEAAVTVIMSDNDENSGFCLICNTNFENKKELEHHLQFDHDVVLK
Regarding B1, the MAPPIT interaction score in assay [1] was 4.3 (active).

B2: CG9132 (protein)
chain: MEYESVLIVKPEVFIYKIPPRASNRGYRAGDWNLKEPTWTGRMRLVAKGTAVVLKLEDKTSGALFANCPIDTYPGVAIEAVSDSSRYFVIRVQDDNGRSAFLGLGFGDRSDSFDLNVALQDHFKWVKNQEQIEKEKTEPKQELDLGFKEGETIKINMRITKKDGSEGSSRTGKNKGSSGVLPPPPGGLGKIAPPPAAAAANTTVRQSPGVSPAHRPAAGGSEWTDYASAGGNQGQQNSANANWVQF
In the case of B2, in [2], the MAPPIT interaction score is 2.48.

B3: CAP (protein)
chain: MEPGTIPSPVSAPVAAPVTPSAVAAPVQVVSPAAVAPAPAAPIAVTPVAPPPTLASVQPATVTIPAPAPIAAASVAPVASVAPPVVAAPTPPAASPVSTPPVAVAQIPVAVSAPVAPPVAATPTPVAPIPVAAPVIATPPVAASAPTPAAVTPVVSPVIATPPVVPANTTVPVAAPVAAVPAAVPVVAPVLAPAVAPAVAPVVAETPAPPPVAEIPVATIPECVAPLIPEVSVVATKPLAAAEPVVVAPPATETPVVAPAAASPHVSVAPAVETAVVAPVSASTEPPVAAATLTTAPETPALAPVVAESQVAANTVVATPPTPAPEPETIAPPVVAETPEVASVAVAETTPPVVPPVAAESIPAPVVATTPVPATLAVTDPDVTASAVPELPPVIAPSPVPSAVAETPVDLAPPVLPPVAAEPVPAVVAEETPETPAPASAPVTIAALDIPEVAPVIAAPSDAPAEAPSAAAPIVSTPPTTASVPETTAPPAAVPTEPIDVSVLSEAAIETPVAPPVEVTTEVAVADVAPPEAAADLIIEPVEPPAPIPDLLEQTTSVPAVEAAESTSSPIPETSLPPPNEAVASPEVAVAPITAPEPIPEPEPSLATPTEPIPVEAPVVIQEAVDAVEVPVTETSTSIPETTVEYPVAEKVLDPAITEAPVTTQEPDVANINDGAPATEITTPAVEIVTAAAEVSDTAIPLIDPPVPQEIAVAEIPETETKPAEVIVEQSTIPIEAPVPEVSKYAEPVISEAPAAEVPITAGDNPDNTSVGISEVVPTIAEKAVEEVPTSEIPEQSSSPSDSVPVAKITPLLRDLQTTDVSLLAIAATLDAIGEKLKDQKARNQQVMDRLCEIEKILGPPKSN
Turning to B3, the MAPPIT interaction score was 0.381 in assay [3], -0.205 in [4], 2.37 in assay [5] (MAPPIT configuration: N-C) and 2.53 in assay [5] (MAPPIT configuration: N-N).

B4: Gos28 (protein)
chain: MGGSSYDVLRKQARSLENEIDLKLVAFSKIGAGSGGGGSGGLGGVDTSPLLGEHVFDSLSEEIEQMLEKLSSLNESMSDLPASGAAAMHTLQRHREILQGYRQEFNKICANHTMRIEREELLRGSGLATSSGSPSISGLNRREMYLKESGHLNSASHLVNDQINIAIETRDHLHAQRQAFKRLQTRFNDISNRFPLISSLIQRINIKKRRDSLILGAVIGFCVILLLLYAFN
On to B4, for which the MAPPIT interaction score in [6] (MAPPIT configuration: N-C) is -0.272; in [6] (MAPPIT configuration: N-N), -0.1.

B5: Atg5 (protein)
chain: MAHDREVLRMIWEGQIGICFQADRDEIVGIKPEPFYLMISRLSYLPLVTDKVRKYFSRYISAEHQDGAVWFDFNGTPLRLHYPIGVLYDLLHPEEDSTPWCLTIHFSKFPEDMLVKLNSKELLESHYMSCLKEADVLKHRGLVISAMQKKDHNQLWLGLVNEKFDQFWAVNRRLMEPYGDLESFKNIPLRIYTDDDFTYTQKLISPISVGGQKKSLADLMAELSTPVRRAVGCRTHGIDLHEETQLQWMSEHLSYPDNFLHLSVDYKDV
For the molecule B5, the MAPPIT interaction score in [7] is 2.6.

B6: Git (protein)
chain: MCFASSIIEAHRKLFIAPPDLDHSDPATPTISTRSKMPRGKSRLQTEVCGDCGAGDPSWASINRGILLCADCCSVHRSLGRHISIVKSLRQGNWEPSVLNFVNSLNAHGANSVWEHHLLDGSTNSTGGKHVPRWRKPTPKDALHPTKSDFIKAKHVNLTFVLKPSLQDDDDGNGSAGCLEQELSRQLHASVRTSNLETSLRFLVQGADPNYYHEDKLSTPLHMAAKFGQASQIEMLLIYGADVNALDGNGMTPLELARANNHNTIAERLLDAMYDVTDRIITFLGGKKPDHASGRHMIIPDANGADISEQLKIARGKLQLVPNKMFEELVMDLYDEVDRRECEAIWSTSTLNADHATVPFLPANPFLSATRNQGRQKLARFNRAEFTGLLTDVLVDAMRRQNMANLRPMDAPVAGHQSLQSLPYANNSMLLGSFEQGGHDPNLSDDEPIYDPVASDDDYAPVPPMAQQAIVHTPPRSANSHNEMETLRKQLNDYKSEINQLKNVVQMLSSENTQLKSKFSSASNNSVYDEPLRIDLSLSSPDTEHEPLSLPEGGTANGESGSSNDSSNQSTIKRPASMYERRLVPNVAKGNTDIRNTTSMYQMAGDGKPFGEEVKVRSDLVTRRLKELIRAMQPVPEDQKQSIAPHGELIRSAVTDLIALYANLPPNASDPSRETLKLLTRQNILIQHECENLQKAIEADDKQAIQKNTLEVRDCAFHIASAIKTLVLQFY
Regarding B6, the MAPPIT interaction score in [8] was -0.0648.

B7: Drak (protein)
chain: MFTEKGIFPIGDGLLDVDADRLKGLLVSCPDINEIYEVEQTPFARGKFAAVRRAIHKNTGSHFAAKFLKRRRRAQSSDKEIKHEIAVLMLCEGEDNIVNLNAVHETRSDTALLLELATGGELQTILDNEECLTEAQARHCMREVLKALKFLHDRSIAHLDLKPQNILLAGERIEDGLKLCDFGISRVVCEGINVREMAGTPDYVAPEVLQYEPLSLLTDIWSVGVLTYVLLSGFSPFGGDTKQETFLNISQCALTFPDNLFGGVSPVAIDFIRRALRIKPNDRMNATGCLDHIWLKDDCSLDRQIYLQPQSDAEEEEEEDVDDDVEDEEEEEQVEEEEEETQNVEEPTTEAPQQQQQPVQQHQLAKSGQIHSKPTHNGHHRANSGGSISKIPIATSKLQSTPSSETTTAIHTLTSNSNGHVHKPTQIVTPTRRASDSDKENTYTATFVKKPVATIQLGSSNGIEDATVVATLTLFPDAPTTPKVIRKTPTGESNGSATSVKALVKKFQLEDSSGSAVARRSGGAVTSSSGLHSPTTTSVRLNSIRRASEPLTTVYKKQTSQNGCSSTSNPSSSPGSSPTTSGSTATLLIHSQRLGNSTAPASHCVAVPATATATSSASSSNSSSGKSTSAAHHLHHHHMHHHHHHHHHHVVIAAKNAAAVAATNNLSLDQGIIC
For the molecule B7, the MAPPIT interaction score in assay [9] is 2.34.
